PubChem BioAssay (NCI)
About 83,000 compounds went through this panel and 20% of them were active in at least one assay; those are over-represented in the sample as a whole.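 The endpoint reported here, percent growth, reads 100 for growth as untreated, 0 for no net growth and -100 for all cells dead.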 Unmarked numbers belong to inactive results. How the source made its calls: active means growth percent below 10; inactive means the rest.

tested on: MDA-MB-468 breast; test: NCI-60 one-dose screen, 48 h (100 = growth as untreated, 0 = no growth, -100 = all killed); conditions: 10 µM unless noted

SMILES | growth
N#CCC1CCCC1 | 97.4%
O=c1cc(-c2ccccc2)oc2cc(OCc3cn(Cc4ccc(F)cc4)nn3)cc(OCc3cn(Cc4ccc(F)cc4)nn3)c12 | 38.7%
COc1cc(-c2nc3ccccc3o2)cc(CN2CCN(c3ccccc3)CC2)c1O | 76.3%
Cc1sc2nc(NCCN)[nH]c(=O)c2c1C | 80%
